Test results reported in ChEMBL document CHEMBL2218924, “A broad activity screen in support of a chemogenomic map for kinase signalling research and drug discovery” (Biochem J, 2013).

Biological target: Serine/threonine-protein kinase PLK1 (Homo sapiens) (UniProt P53350)
Settings: at 1 µM; call rule not given here

Chain of Serine/threonine-protein kinase PLK1 (Homo sapiens) (P53350 whole entry): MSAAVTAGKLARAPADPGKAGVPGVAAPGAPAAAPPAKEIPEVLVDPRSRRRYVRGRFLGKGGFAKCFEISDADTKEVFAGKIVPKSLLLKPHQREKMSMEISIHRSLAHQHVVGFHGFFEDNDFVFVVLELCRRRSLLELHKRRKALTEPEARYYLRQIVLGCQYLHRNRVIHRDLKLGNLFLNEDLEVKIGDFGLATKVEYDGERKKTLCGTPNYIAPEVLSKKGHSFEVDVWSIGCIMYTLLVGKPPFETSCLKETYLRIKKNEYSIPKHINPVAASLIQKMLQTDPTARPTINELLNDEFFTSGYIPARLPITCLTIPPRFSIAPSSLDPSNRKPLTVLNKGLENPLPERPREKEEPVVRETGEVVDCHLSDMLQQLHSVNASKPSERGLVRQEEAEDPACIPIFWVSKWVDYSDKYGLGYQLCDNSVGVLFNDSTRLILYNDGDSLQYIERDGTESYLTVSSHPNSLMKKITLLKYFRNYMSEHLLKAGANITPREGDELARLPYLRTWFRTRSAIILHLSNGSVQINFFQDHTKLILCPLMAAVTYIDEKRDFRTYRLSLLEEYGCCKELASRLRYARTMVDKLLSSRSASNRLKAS

SMILES | residual activity
COc1cc(OC)c(/C=C2\C(=O)Nc3ccccc32)c(OC)c1 | 76%
CCn1cnc2c(Nc3cccc(Cl)c3)nc(N[C@@H]3CCCC[C@@H]3N)nc21 | 71%
COC(=O)[C@@]1(O)C[C@H]2O[C@]1(C)n1c3ccccc3c3c4c(c5c6ccccc6n2c5c31)C(=O)NC4 | 50%
O=C1Nc2ccc3ncsc3c2/C1=C/c1c[nH]cn1 | 84%
C[S+]([O-])c1ccc(-c2nc(-c3ccc(F)cc3)c(-c3ccncc3)[nH]2)cc1 (stereo unspecified) | 117%
O=[N+]([O-])/C=C/c1ccc2c(c1)OCO2 | 96%
O=C1c2ccccc2-c2nc3nnnn3nc21 | 103%
CC(C)(C)c1cc(C=C(C#N)C#N)cc(Br)c1O | 113%
N/C(=N\[N+](=O)[O-])N/N=C\c1ccc(-c2cccc([N+](=O)[O-])c2)o1 | 83%
COc1cc2ncnc(Nc3ccc(OCc4ccccc4)cc3)c2cc1OC | 97%
O=c1[nH]c2ccccc2n1C1CCN(Cc2ccc(-c3nc4cc5[nH]cnc5cc4nc3-c3ccccc3)cc2)CC1 | 101%
CC(C)[C@H](CO)Nc1nc(Nc2cccc(Cl)c2)c2ncn(C(C)C)c2n1 | 75%

Biological target: Serine/threonine-protein kinase PLK1 (Homo sapiens) (UniProt P53350)
Settings: at 10 µM

SMILES | residual activity
COc1cc(OC)c(/C=C2\C(=O)Nc3ccccc32)c(OC)c1 | 77%
CCn1cnc2c(Nc3cccc(Cl)c3)nc(N[C@@H]3CCCC[C@@H]3N)nc21 | 47%
COC(=O)[C@@]1(O)C[C@H]2O[C@]1(C)n1c3ccccc3c3c4c(c5c6ccccc6n2c5c31)C(=O)NC4 | 17%
O=C1Nc2ccc3ncsc3c2/C1=C/c1c[nH]cn1 | 44%
C[S+]([O-])c1ccc(-c2nc(-c3ccc(F)cc3)c(-c3ccncc3)[nH]2)cc1 (stereo unspecified) | 99%
O=[N+]([O-])/C=C/c1ccc2c(c1)OCO2 | 78%
COc1ccc2c(c[n+](C)c3c4cc5c(cc4ccc23)OCO5)c1OC | 75%
O=C1c2ccccc2-c2nc3nnnn3nc21 | 64%
CC(C)(C)c1cc(C=C(C#N)C#N)cc(Br)c1O | 97%
N/C(=N\[N+](=O)[O-])N/N=C\c1ccc(-c2cccc([N+](=O)[O-])c2)o1 | 78%
COc1cc2ncnc(Nc3ccc(OCc4ccccc4)cc3)c2cc1OC | 78%
O=c1[nH]c2ccccc2n1C1CCN(Cc2ccc(-c3nc4cc5[nH]cnc5cc4nc3-c3ccccc3)cc2)CC1 | 80%
CC(C)[C@H](CO)Nc1nc(Nc2cccc(Cl)c2)c2ncn(C(C)C)c2n1 | 45%

Biological target: Serine/threonine-protein kinase PLK3 (Homo sapiens) (UniProt Q9H4B4)
Settings: at 1 µM

Chain of Serine/threonine-protein kinase PLK3 (Homo sapiens) (Q9H4B4 whole entry, looked up): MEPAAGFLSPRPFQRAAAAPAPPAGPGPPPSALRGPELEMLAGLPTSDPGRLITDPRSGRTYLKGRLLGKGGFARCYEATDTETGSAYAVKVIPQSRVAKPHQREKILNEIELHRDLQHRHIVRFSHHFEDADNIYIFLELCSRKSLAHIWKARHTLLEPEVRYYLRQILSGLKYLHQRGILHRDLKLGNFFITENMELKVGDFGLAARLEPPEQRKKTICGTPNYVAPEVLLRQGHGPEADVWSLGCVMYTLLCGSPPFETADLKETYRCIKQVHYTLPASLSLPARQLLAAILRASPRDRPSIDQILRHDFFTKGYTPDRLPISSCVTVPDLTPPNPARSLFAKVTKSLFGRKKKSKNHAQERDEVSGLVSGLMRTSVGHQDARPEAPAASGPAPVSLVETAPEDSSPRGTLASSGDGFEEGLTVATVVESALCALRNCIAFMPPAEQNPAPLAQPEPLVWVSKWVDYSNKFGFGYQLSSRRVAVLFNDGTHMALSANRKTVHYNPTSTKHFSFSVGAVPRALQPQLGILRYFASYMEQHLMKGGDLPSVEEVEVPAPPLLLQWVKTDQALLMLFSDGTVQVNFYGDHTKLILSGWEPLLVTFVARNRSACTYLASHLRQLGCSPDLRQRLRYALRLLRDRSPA

SMILES | residual activity
CN[C@@H]1C[C@H]2O[C@@](C)([C@@H]1OC)n1c3ccccc3c3c4c(c5c6ccccc6n2c5c31)C(=O)NC4 | 81% (inactive)
COc1cc(OC)c(/C=C2\C(=O)Nc3ccccc32)c(OC)c1 | 91% (inactive)
CCn1cnc2c(Nc3cccc(Cl)c3)nc(N[C@@H]3CCCC[C@@H]3N)nc21 | 94% (inactive)
COC(=O)[C@@]1(O)C[C@H]2O[C@]1(C)n1c3ccccc3c3c4c(c5c6ccccc6n2c5c31)C(=O)NC4 | 90% (inactive)
O=C1NC(=O)c2c1c1c3ccccc3n3c1c1c2c2ccccc2n1C1CCC3O1 | 88% (inactive)
O=C1Nc2ccc3ncsc3c2/C1=C/c1c[nH]cn1 | 70% (inactive)
C[S+]([O-])c1ccc(-c2nc(-c3ccc(F)cc3)c(-c3ccncc3)[nH]2)cc1 (stereo unspecified) | 90% (inactive)
O=[N+]([O-])/C=C/c1ccc2c(c1)OCO2 | 96% (inactive)
COc1ccc2c(c[n+](C)c3c4cc5c(cc4ccc23)OCO5)c1OC | 96% (inactive)
O=C1c2ccccc2-c2nc3nnnn3nc21 | 76% (inactive)
CC(C)(C)c1cc(C=C(C#N)C#N)cc(Br)c1O | 102% (inactive)
N/C(=N\[N+](=O)[O-])N/N=C\c1ccc(-c2cccc([N+](=O)[O-])c2)o1 | 100% (inactive)
COc1cc2ncnc(Nc3ccc(OCc4ccccc4)cc3)c2cc1OC | 90% (inactive)
O=c1[nH]c2ccccc2n1C1CCN(Cc2ccc(-c3nc4cc5[nH]cnc5cc4nc3-c3ccccc3)cc2)CC1 | 97% (inactive)
CC(C)[C@H](CO)Nc1nc(Nc2cccc(Cl)c2)c2ncn(C(C)C)c2n1 | 99% (inactive)
CCc1nc(-c2ccc(OC)cc2)[nH]c1-c1ccncc1 | 106% (inactive)

Biological target: Serine/threonine-protein kinase PLK3 (Homo sapiens) (UniProt Q9H4B4)
Settings: at 10 µM

SMILES | residual activity
CN[C@@H]1C[C@H]2O[C@@](C)([C@@H]1OC)n1c3ccccc3c3c4c(c5c6ccccc6n2c5c31)C(=O)NC4 | 50%
COc1cc(OC)c(/C=C2\C(=O)Nc3ccccc32)c(OC)c1 | 91%
CCn1cnc2c(Nc3cccc(Cl)c3)nc(N[C@@H]3CCCC[C@@H]3N)nc21 | 89%
COC(=O)[C@@]1(O)C[C@H]2O[C@]1(C)n1c3ccccc3c3c4c(c5c6ccccc6n2c5c31)C(=O)NC4 | 54%
O=C1NC(=O)c2c1c1c3ccccc3n3c1c1c2c2ccccc2n1C1CCC3O1 | 94%
O=C1Nc2ccc3ncsc3c2/C1=C/c1c[nH]cn1 | 68%
O=[N+]([O-])/C=C/c1ccc2c(c1)OCO2 | 104%
COc1ccc2c(c[n+](C)c3c4cc5c(cc4ccc23)OCO5)c1OC | 77%
O=C1c2ccccc2-c2nc3nnnn3nc21 | 12%
CC(C)(C)c1cc(C=C(C#N)C#N)cc(Br)c1O | 110%
N/C(=N\[N+](=O)[O-])N/N=C\c1ccc(-c2cccc([N+](=O)[O-])c2)o1 | 99%
COc1cc2ncnc(Nc3ccc(OCc4ccccc4)cc3)c2cc1OC | 96%
O=c1[nH]c2ccccc2n1C1CCN(Cc2ccc(-c3nc4cc5[nH]cnc5cc4nc3-c3ccccc3)cc2)CC1 | 94%
CC(C)[C@H](CO)Nc1nc(Nc2cccc(Cl)c2)c2ncn(C(C)C)c2n1 | 87%
CCc1nc(-c2ccc(OC)cc2)[nH]c1-c1ccncc1 | 102%
